# The full list was thinned out, with hits kept by preference.
# DUSP3 inh = blocks the human dual specificity phosphatase VHR1. inhibition, % at 20 µM. AID 1992. recombinant VHR phosphatase, colorimetric substrate read-out. P51452. actives 0.7% (n = 50,000); in the data active = inhibition above about 60%
# Target sequence (P51452 whole entry, looked up): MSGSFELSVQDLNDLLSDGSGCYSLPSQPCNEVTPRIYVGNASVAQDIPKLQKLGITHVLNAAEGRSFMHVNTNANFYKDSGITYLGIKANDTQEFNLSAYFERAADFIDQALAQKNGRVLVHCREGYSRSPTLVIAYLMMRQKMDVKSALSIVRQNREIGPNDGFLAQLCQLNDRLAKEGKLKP
# Starred values were filed as active, the others as inactive.
SMILES,DUSP3 inh
Cc1cc(C)c(S(=O)(=O)NCC#N)c(C)c1,-6
COc1ccc(/C(N)=N/OC(=O)c2ccccc2I)cc1,-18
COc1cccc(N2C(=O)CC(N3CCCCC3)C2=O)c1 (configuration not stated),101*
Cc1cc(Br)ccc1N1C(=O)c2ccc(-c3nc4ccccc4c(=O)o3)cc2C1=O,6
N#CC(C#N)=C1C(Cl)=C(Cl)c2ccccc21,66*
O=C(c1cccc(F)c1F)N1CCN(c2cc(N3CCCC3)c(F)cc2[N+](=O)[O-])CC1,-2
Cc1ccc([N+](=O)[O-])cc1-c1ccc(/C=C2\C(=O)NC(=O)N(c3ccc(Cl)cc3)C2=O)o1,-30
Fc1c(F)c(C(F)(F)F)c(F)c(F)c1Oc1cccc2cccnc12,98*
Cc1[nH]n(-c2nc(-c3ccccc3)cs2)c(=O)c1N=Nc1ccc(C(=O)O)cc1,12
CCNC(=O)c1ccc(Cl)cc1Cl,0
CN(Cc1ccccc1)C(=O)c1cc2nc(-c3ccccc3)cc(-c3ccccc3)n2n1,6
CCc1nc(C)cn1S(=O)(=O)c1ccc(Cl)c([N+](=O)[O-])c1,-9
Cc1ccc(-n2c(=O)c3c4c(sc3n3c(=S)[nH]nc23)CC(C(C)(C)C)CC4)cc1 (configuration not stated),-25
Cc1ccc(C(=O)c2c(N)sc3c2CCCC3)cc1,-5
Cc1ccccc1OCC(=O)Nc1nc(-c2ccc(Br)cc2)cs1,-16
CCCCOC(=O)c1ccc(NC(C)=O)cc1,-14
O=C(NC1CCCCC1)c1cccc(C(F)(F)F)c1,-42
O=C(/C=C/c1ccc(-c2ccccc2[N+](=O)[O-])o1)Nc1ccc(O)c(-c2nc3ccccc3o2)c1,-10
COc1ccc(-c2ccc(/C=C3/C(=O)NC(=O)N(c4ccccc4)C3=O)o2)c([N+](=O)[O-])c1,81*
O=C1C(Cl)=CC(=NS(=O)(=O)c2ccc(Cl)cc2)c2ccccc21,4
O=C1NC(=O)N(c2ccc(Cl)cc2)C(=O)/C1=C/c1ccccc1,-29
COc1cccc(N2C(=O)CC(N3CCN(C/C=C/c4ccccc4)CC3)C2=O)c1 (configuration not stated),-8
COC(=O)C1C2C(=O)N(c3ccccc3)C(=O)C12c1ccc(Cl)cc1 (configuration not stated),-2
CCOC(=O)c1c(NC(C)=O)sc2c1CCc1ccccc1-2,0
N#CSCCCCOc1ccccc1Br,-4
SMILES,DUSP3 inh
COc1ccc(NC(=O)C2C3CCC4C(CCC32)C4(Cl)Cl)cc1 (configuration not stated),-11
O=C(O)C1C(C(=O)Nc2ccccc2)C2C=CC1C21CC1 (configuration not stated),-18
CCOC(=O)c1ccc(NC(=O)C(=O)NCc2ccc(OC)cc2)cc1,8
COc1ccc(-n2cnc3cc(NC(C)=O)ccc32)cc1,97*
Cc1ccc(S(=O)(=O)N2CCN(C(=O)c3cccc(F)c3)CC2)cc1,101*
COc1ccc([N+](=O)[O-])cc1NCc1ccc(OC)c(OC)c1OC,9
CC1CCc2c(sc(NC(=O)c3ccccc3)c2C(N)=O)C1 (configuration not stated),2
COc1ccc(/C=C2\SC(=O)N(CCC(=O)Nc3cccc(C)c3)C2=O)cc1OC,80*
Cc1cccc(C(=O)Nc2c(C(=O)N3CCN(C)CC3)cnn2-c2ccccc2)c1,-6
Cc1ccc(C(=O)NC(NC(=S)Nc2ccccc2Cl)C(Cl)(Cl)Cl)cc1 (configuration not stated),-55
O=C(Cc1ccc([N+](=O)[O-])cc1)N/N=C/c1c2ccccc2cc2ccccc12,1
COC(=O)c1c(C)oc2cc(Br)c(OCC(N)=O)cc12,-30
CN1C(=O)C(=Cc2ccc(N3CCCC3)c([N+](=O)[O-])c2)C(=O)N(C)C1=O,90*
COC(=O)C1C2C(=O)N(c3ccc([N+](=O)[O-])cc3)C(=O)C12c1ccc(C)cc1 (configuration not stated),116*
O=C1NC(=O)N(c2ccc(Cl)cc2)C(=O)/C1=C\c1ccc(-c2ccccc2[N+](=O)[O-])o1,-8
COc1ccc(/C=C/C(=O)Nc2ccc(-c3ccccc3)cc2)cc1OC,-8
COc1ccc(C2CC(C(F)(F)F)n3nc(C(=O)Nc4cccnc4)cc3N2)cc1 (configuration not stated),-17
O=C(Nc1ccc(S(=O)(=O)N2CCCC2)cc1)c1ccc(-c2ccccc2)cc1,-8
Cc1ccc([N+](=O)[O-])cc1-c1ccc(/C=C2/C(=O)NC(=O)N(c3ccccc3)C2=O)o1,43
O=c1nc(/C=C/c2ccc(Cl)cc2)cc(C(F)(F)F)[nH]1,-10
Cc1cc2nc(-c3ccc(C)c(NC(=O)c4ccc([N+](=O)[O-])cc4Cl)c3)oc2cc1C,32
c1ccc(Nc2ncc(Cc3cccc4ccccc34)s2)cc1,1
Cc1ccc(Cl)cc1N(Cc1ccc(C(=O)O)cc1)S(=O)(=O)c1ccccc1,-11
CCCCc1c(C)nc2ccc(OC)cc2c1Cl,-24
O=[N+]([O-])c1ccc(Cl)cc1NCc1ccccc1,5
SMILES,DUSP3 inh
CC(C)c1ccc(N2C(=O)NC(=O)/C(=C/c3ccc([N+](=O)[O-])o3)C2=O)cc1,85*
Cc1ccccc1OCC(=O)Nc1c[nH]c(=O)[nH]c1=O,-10
O=C(COc1ccc2ccccc2c1)N1CCN(Cc2ccc3c(c2)OCO3)CC1,6
O=C(Nc1ccc(-c2cnc(-c3ccc(NC(=O)c4ccco4)cc3)nc2)cc1)c1ccco1,-2
COc1cc(N)ccc1-n1c(C)ccc1C,70*
COc1ccc(S(=O)(=O)N2CCN(C(=O)c3cccc(F)c3)CC2)cc1,-21
OCc1nc2ccccc2n1Cc1ccccc1F,116*
Cc1ccc(OCC(=O)O/N=C(\N)c2ccc(Cl)cc2)cc1,-2
COc1cc(C(=O)N2CCN(C3CCN(Cc4ccccc4)CC3)CC2)cc(OC)c1OC,-9
Cn1c(=O)c2c([nH]c(=S)n2Cc2ccc(Cl)c(Cl)c2)n(C)c1=O,114*
COc1ccc(OC)c(C2/C(=C(\O)c3ccc(Cl)cc3)C(=O)C(=O)N2CCCCCC(=O)O)c1 (configuration not stated),4
COC(=O)c1ccc(C2CC(=O)NC(C)=C2C(=O)OCc2ccccc2)cc1 (configuration not stated),-11
O=C(CC1CCCCC1)Nc1ccccc1,97*
O=C1c2ccc(S(=O)(=O)c3ccc4c(c3)C(=O)N(CCO)C4=O)cc2C(=O)N1CCO,-11
O=C(Nc1cccc(-c2nc3ccccc3s2)c1)c1ccc(S(=O)(=O)N2CCCC2)cc1,-5
Cc1cc(/C=N\Nc2ccc([N+](=O)[O-])cn2)c(C)n1-c1ccc(C(=O)O)cc1,22
COC(=O)c1ccc(COc2cc3oc(=O)cc(-c4ccccc4)c3cc2Cl)cc1,98*
CCOc1ccc(C(=S)N2CCOCC2)cc1,6
COc1cc(C2SCC(=O)N2CCN2CCCCC2)cc([N+](=O)[O-])c1O (configuration not stated),12
O=C(c1cc2cc(Br)ccc2oc1=O)N1CCSC1c1ccc([N+](=O)[O-])cc1 (configuration not stated),2
C=CCN1C(=O)/C(=C\c2ccc(Br)cc2)C(=O)NC1=S,29
C=CCOc1ccc(-c2nc3sc4c(c3c(=O)[nH]2)CCCC4)cc1OC,16
CC1=NNC(=O)C1CC(=O)N/N=C/c1ccccc1O (configuration not stated),-6
Cc1cccc(/C=C(/C#N)C(=O)Nc2cccc(Br)c2)c1,-9

# Source: PubChem BioAssay (Sanford-Burnham Center for Chemical Genomics)
